Bioassay records from PubChem BioAssay.
This is a sample that favours compounds with a hit; in the whole collection about 9% have one here.
PLK1 PBD inh: inhibitors of human PLK1 polo-box domain binding; Plk1 PBD binding of FITC phosphopeptide, fluorescence polarization; Potency, µM, usual class: inhibitors; hit rate 2.8% among 360,000; AID 720504; note: series mostly up to about 57 µM; nearly all actives have a fitted effect of over 65% in size
G9a inh: blocks human histone lysine methyltransferase G9a. G9a H3K9 monomethylation, AlphaScreen, 2 h. Potency, µM (highest dose often 102 µM), hits mostly inhibitors. hit rate 8.8% among 350,000. Q96KQ7; note: nearly all actives have a fitted effect of over 75% in size
Target sequence (Q96KQ7 913-1193 limits assumed): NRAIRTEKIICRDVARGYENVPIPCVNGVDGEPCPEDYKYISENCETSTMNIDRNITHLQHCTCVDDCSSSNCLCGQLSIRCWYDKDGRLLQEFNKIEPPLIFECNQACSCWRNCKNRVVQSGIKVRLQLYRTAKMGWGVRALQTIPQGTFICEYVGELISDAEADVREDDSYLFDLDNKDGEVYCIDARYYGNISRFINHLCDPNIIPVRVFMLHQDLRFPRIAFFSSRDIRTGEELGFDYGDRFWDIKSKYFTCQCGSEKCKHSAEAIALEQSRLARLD
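G9a (20 nM) preincubated 15 min RT with compounds, then 500 nM biotinylated H3K9 peptide and 20 uM SAM added; 2 h RT reaction. Monomethyl-H3K9 product detected by AlphaScreen with anti-H3K9me1 antibody, streptavidin donor and anti-rabbit IgG acceptor beads.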
HP1b binding inh: HP1-beta chromodomain-methylated histone interaction inhibition. Potency, µM (highest dose often 114 µM), usual class: inhibitors. hit rate 0.56% among 390,000. AlphaScreen HP1-beta / biotin-H3K9me3 peptide binding; note: nearly all actives have a fitted effect of over 70% in size
Target sequence (P83916 whole entry, looked up): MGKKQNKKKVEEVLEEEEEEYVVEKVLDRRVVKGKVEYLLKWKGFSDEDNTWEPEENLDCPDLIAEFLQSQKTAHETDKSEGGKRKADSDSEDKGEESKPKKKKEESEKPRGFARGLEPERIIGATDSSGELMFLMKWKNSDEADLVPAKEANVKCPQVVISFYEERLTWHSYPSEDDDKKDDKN
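HP1-beta protein (50 nM final) preincubated 30 min at room temperature with biotinylated H3(1-18)K9me3 peptide (50 nM) in PBS pH 7.4, 0.01% Tween-20, then compound added for 30 min. AlphaScreen streptavidin donor/nickel chelate acceptor beads (10 ug/mL final), 30 min dark, luminescence read.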
BAZ2B inh: BAZ2B (human) inhibition; Q9UIF8; hit rate 4.4% among 360,000; Potency, µM (titrated, usually from 114 µM), hits mostly inhibitors; AlphaScreen BAZ2B-H3K14Ac peptide displacement; AID 504333; note: nearly all actives have a fitted effect of over 60% in size
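Multi-concentration screen (max 110 uM) measuring displacement of acetylated histone H3 peptide from BAZ2B by AlphaScreen, using 50 nM protein, 50 nM peptide and 10 ug/mL streptavidin donor plus Ni-chelate acceptor beads.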
12-LOX inh: blocks human arachidonate 12S-lipoxygenase; AID 1671190; hit rate 1.1% among 580,000; purified 12hLO, xylenol orange hydroperoxide absorbance; Potency, µM (titrated, usually from 108 µM), most hits filed as inhibitors
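Purified human 12hLO at 150 nM in 25 mM Hepes, 0.01% Triton X-100, pH 7.0, preincubated 15 min at room temperature with compound. Reaction started with 40 uM arachidonic acid, 30 min at room temperature. Hydroperoxide measured by Fe-xylenol orange, 573/405 nm absorbance ratio.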
JMJD2A Tudor: inhibitors of human JMJD2A Tudor domain. O75164. AlphaScreen JMJD2A-Tudor / H3K4me3 peptide binding. Potency, µM (titrated, usually from 114 µM), usual class: inhibitors. hit rate 4.4% among 390,000. AID 504339; note: nearly all actives have a fitted effect of over 50% in size
Of the large screens only hits and unclear results are named; the others gave an inactive call; ! = not confirmed by another sample. Calls come from the whole dose curve; as a rule, active = well fitted curve in the direction sought with a large enough effect; inconclusive = small, poorly fitted or top-dose-only effect, or another doubt; inactive = no such curve, though single readings can be large; an effect the other way counts as inactive or inconclusive.

Cc1ccc2nc(N3C(=O)C(O)=C(C(=O)c4ccco4)C3c3ccc(C)o3)sc2c1 (stereo not given)	PLK1 PBD inh 13.4µM, G9a inh 39.8µM, BAZ2B inh 50.1µM, 12-LOX inh inconclusive, JMJD2A Tudor 10µM
Fc1ccc(-n2nnc(-c3nccs3)n2)cc1	12-LOX inh 11µM, JMJD2A Tudor inconclusive
O=C(C1CCN(S(=O)(=O)c2ccc(F)cc2)CC1)N1CC=C(c2ccccc2)CC1	G9a inh 14.1µM
CCOc1ccc(-c2csc(NC(=O)c3ccco3)n2)cc1	G9a inh 40µM, 12-LOX inh inconclusive
C/C(=N/O)c1ccc(-n2ccnc2)cc1	none (no result: PLK1 PBD inh, G9a inh, HP1b binding inh, BAZ2B inh, JMJD2A Tudor)
COC(=O)c1c(C)sc(-c2c(-c3ccc4c(c3)OCCO4)[nH]c3[nH]c(=O)[nH]c(=O)c23)c1O	G9a inh 14µM, HP1b binding inh inconclusive, BAZ2B inh 35µM, 12-LOX inh 25µM, JMJD2A Tudor 50µM (no result: PLK1 PBD inh)
COc1ccc(NC(=S)NN2C(C)CCCC2C)cc1 (stereo not given)	G9a inh inconclusive, 12-LOX inh inconclusive
CCN(CC)CCCN1C(=O)C(=O)/C(=C(/O)c2ccc3c(c2)OCCO3)C1c1ccco1 (stereo not given)	G9a inh 50µM, 12-LOX inh inconclusive
O=C(O)c1ccc(NC2=C/C(=N/S(=O)(=O)c3ccccc3)c3ccccc3C2=O)cc1	PLK1 PBD inh 11µM, G9a inh 13µM, HP1b binding inh inconclusive, BAZ2B inh 20µM, 12-LOX inh inconclusive, JMJD2A Tudor 50µM
COC(=O)CSc1nnc(CNC(=O)c2cc(OC)c(OC)c(OC)c2)n1C	none
CC(C)c1ccc(C2C3=C(CC(C)(C)CC3=O)NC3=C2C(=O)c2ccccc23)cc1 (stereo not given)	G9a inh inconclusive, BAZ2B inh inconclusive, 12-LOX inh inconclusive, JMJD2A Tudor inconclusive
CCN(CC)CCN1C(=O)C(=O)/C(=C(/O)c2ccncc2)C1c1ccccc1F (stereo not given)	G9a inh 79µM
Cc1ccc(S(=O)(=O)CCC(=O)Nc2ccccc2Cl)cc1	none
CC(=O)OCC1=C(C(=O)O)N2C(=O)[C@@H](NC(=O)CSc3ccncc3)[C@H]2SC1	PLK1 PBD inh inconclusive, G9a inh 15.8µM!, HP1b binding inh inconclusive, BAZ2B inh 44.7µM, JMJD2A Tudor 17.8µM
Cc1ccccc1NC(=O)CCCCC(=O)Nc1ccccc1C	none
COc1ccccc1NC(=O)c1ccc(CN2CCOCC2)cc1	none
O=C(O)C1CCN(Cc2ccccn2)CC1	G9a inh 25µM, BAZ2B inh inconclusive, 12-LOX inh inconclusive, JMJD2A Tudor inconclusive
CN1CCN(C(=S)NC(=O)c2cccc(S(=O)(=O)N(C)C)c2)CC1	G9a inh 14µM
COc1ccc(N2CC(C(=O)Nc3nnc(SCc4ccccn4)s3)CC2=O)cc1 (stereo not given)	G9a inh 50µM
COC(=O)CCSCC(=O)Nc1ccc(S(=O)(=O)N2CCOCC2)cc1OC	PLK1 PBD inh inconclusive
c1ccc(-c2ccccc2OCCCCN2CCCCC2)cc1	G9a inh 12.6µM, BAZ2B inh 79.4µM, JMJD2A Tudor 39.8µM
CN1CCC(NC(=O)c2cc(-c3cccc(Br)c3)nc3ccccc23)CC1	12-LOX inh inconclusive (no result: G9a inh)
COc1cc(Cl)c(C)cc1NC(=S)NN	PLK1 PBD inh 27µM, G9a inh 6.3µM, 12-LOX inh inconclusive, JMJD2A Tudor inconclusive
CS(=O)(=O)c1ccc(CC(=O)N[C@@H]2COCC[C@@H]2OCC2CC2)cc1	none (no result: PLK1 PBD inh, G9a inh, HP1b binding inh, BAZ2B inh, JMJD2A Tudor)
NCCCCCCCCCCN	none (no result: PLK1 PBD inh, HP1b binding inh, BAZ2B inh, 12-LOX inh, JMJD2A Tudor)
CC1CCN(C2CCN(C(=O)c3ccccc3F)CC2)CC1	G9a inh 28µM, HP1b binding inh inconclusive, BAZ2B inh inconclusive, JMJD2A Tudor 0.89µM
CCc1cc(-c2n[nH]c(=S)n2Cc2ccccc2)cs1	G9a inh inconclusive, 12-LOX inh inconclusive, JMJD2A Tudor 56.2µM
Cc1nn(C(=O)C2CC2)c(C)c1Sc1ccc(Cl)cc1	none
